About 83,000 compounds went through this panel and 20% of them were active in at least one assay; those are over-represented in the sample as a whole.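 Compound tested at a single concentration for 48 hours in 96-well plates; a percent growth value below 10 was scored as active.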 Unmarked numbers belong to inactive results. Activity calls are given as the source filed them.

Experiment in all cases: NCI-60 one-dose screen, 48 h (100 = growth as untreated, 0 = no growth, -100 = all killed)
Holding throughout (conditions): 10 µM unless noted

Experiment [1] concerns SN12C renal.
Experiment [2] relates to UO-31 renal.
Experiment [3] has as its system TK-10 renal.
Experiment [4] relates to ACHN renal.
Experiment [5] deals with CAKI-1 renal.
In experiment [6] the test system is CCRF-CEM leukemia.
In experiment [7] the test system is MOLT-4 leukemia.
The subject of experiment [8] is A498 renal.
For experiment [9], the system named is SR leukemia.

As for `COc1ccc(Nc2ccnc(NCCCNc3ccnc4cc(Cl)ccc34)n2)cc1`, the growth in experiment [1] was -21.5% (active); in [2], -71.8% (active); in experiment [3], -72.3% (active); in experiment [4] it was -96.8% (active); in [5] it was -40.3% (active); in experiment [6], -19.3% (active). Besides, in experiment [7], the growth is -21.1% (active).

In the case of `COc1ccc(-c2nnc(COc3ccc(NC(=O)Nc4cc(C(F)(F)F)cc(C(F)(F)F)c4)cc3F)o2)cc1`, the growth was 5.21% (active) in experiment [1]; -4.7% (active) in experiment [2]; 15.3% in [3]; 11% in experiment [4]; 12.3% in experiment [5]; -1.78% (active) in experiment [8]. In addition, the growth in [6] is 16.2%; in experiment [9] it was -13.2% (active).

As for `COc1ccc(-c2csc(NC(=O)c3cc(OC)c(OC)c(OC)c3)n2)cc1`, the growth is 98.7% in experiment [1]; 89.3% in [2]; 117% in [3]; 107% in [4]; 94.1% in experiment [5]; 92.2% in experiment [8]. Moreover, the figures for the growth in [6], in experiment [7] and in experiment [9] were 105%, 103% and 95.8%, respectively.

Regarding `c1ccc(-c2nnc(Nc3nnc(-c4ccccc4)s3)s2)cc1`, the growth in [1] was 102%; in [2] it was 82.5%; in [3], 142%; in [4] it was 96%; in experiment [5], 87.9%; in [8], 92.1%. Moreover, the figures for the growth in experiment [6], in experiment [7] and in experiment [9] were 95.5%, 102% and 97.4%, respectively.

`CN(C)c1cccc2c(S(=O)(=O)N[C@H]3CC[C@H]4[C@@H]5CCc6cc(O)ccc6[C@H]5CC[C@]34C)cccc12`: the growth in [1] was 25.4%; in experiment [2] it was 10.7%; in experiment [3], 51.1%; in experiment [4], 30.8%; in experiment [5] it was 15.5%; in experiment [8] it was 49%. The results for the growth in experiment [7] and in experiment [9] were 17.3% and -16.1% (active), respectively.

In the case of `C[C@]12CC[C@@H]3c4ccc(O)cc4CC[C@H]3[C@@H]1CC[C@@H]2NS(=O)(=O)c1cccc(Br)c1`, the growth in [1] was 69.8%; in experiment [2], 36.3%; in experiment [3] it was 75.4%; in experiment [4] it was 58.9%; in experiment [5], 62.9%; in [8], 65%. Also, the figures for the growth in experiment [7] and in experiment [9] were 36.3% and 27.1%, respectively.

On to `COc1cccc(C2C(C#N)=C(N)Oc3cc(OC)ccc32)c1` (configuration not stated), for which the growth in experiment [1] is 24.9%; in experiment [2], 41.6%; in [3] it was 50.6%; in experiment [4], 29.7%; in experiment [5] it was 20.6%; in experiment [6], -1.19% (active). The values for the growth in experiment [7] and in experiment [9] were 1.42% (active) and -30.3% (active), respectively.

Take `CCN(CC)c1ccc(C(O)C2=CC(=O)c3ccccc3C2=O)cc1` (configuration not stated): the growth was -28.1% (active) in [1]; 22.7% in experiment [2]; -31.4% (active) in [3]; -58.8% (active) in experiment [4]; 6.3% (active) in [8]; 7.92% (active) in [7]. For the same compound, the growth in experiment [9] is -5.59% (active).

Take `COc1cc2c(-c3nc4cc(Cl)c(F)cc4s3)cc(=O)oc2c(C)c1OC`: the growth in experiment [1] was -73.8% (active); in experiment [2] it was -94.4% (active); in experiment [4], -83.8% (active); in experiment [5], -78.5% (active); in experiment [8], 8.7% (active); in experiment [6], -72.5% (active). For the same compound, the growth in experiment [7] is -43% (active); in [9], -53.9% (active).

Consider `O=C(/C(=C/c1ccc([N+](=O)[O-])cc1)c1ccccc1)c1ccccc1`, for which the growth is 35.1% in experiment [1]; 43.1% in experiment [2]; 40.9% in [4]; 48.6% in [5]; 0.582% (active) in [6]; -2.9% (active) in [7].

Regarding `CCCCCCOc1ccc(/C=N/NC(N)=S)cc1`, the growth is 22.2% in experiment [1]; 17.8% in [2]; 54.3% in experiment [3]; 61.6% in experiment [4]; 99.7% in experiment [8]; 6.97% (active) in experiment [6]. Also, the growth was 7.23% (active) in [7] and 69.5% in experiment [9].

Consider `N#Cc1cccc(/C=C(/C(=O)c2ccccc2)c2ccccc2)c1`, for which the growth in [1] is 49.4%; in experiment [2], 49.3%; in [4], 45%; in [5], 55.5%; in experiment [8], 74.3%; in [6], 2.7% (active). For the same compound, the growth in [7] was 4.97% (active); in experiment [9], 3% (active).

With `COc1cc(/C=C/C(=O)c2c(-c3ccc(Cl)cc3)nc3sc(C)nn23)cc(OC)c1OC`, the growth in [1] was 78.3%; in experiment [2], 51.2%; in [4], 73.8%; in experiment [5], 93.7%; in experiment [8] it was 85.5%; in experiment [6], 32.5%. For the same compound, the growth in experiment [7] was 48.3%; in [9], 26.1%.

Turning to `CCOC(=O)/C(=C/c1ccccc1)C(=O)c1ccccc1`, the growth was 72.6% in experiment [1]; 53.1% in experiment [2]; 70.5% in experiment [4]; 78.1% in [5]; 87.5% in [8]; 3.43% (active) in experiment [6]. Also, the growth in experiment [7] was 33.1%; in [9] it was 6.68% (active).

In the case of `COc1cc2c(C#N)n3c(c2cc1OC)C(=O)C(c1ccccc1)Oc1ccccc1-3` (configuration not stated), the growth is 37.2% in experiment [1]; 15.8% in experiment [2]; 54.3% in experiment [4]; 65.6% in experiment [5]; 52.4% in [8]; 17.1% in experiment [6]. Further, the values for the growth in experiment [7] and in experiment [9] were 63.4% and 12.5%, respectively.

For the compound `Cc1ccc2c(c1)O/C(=C\c1ccc([N+](=O)[O-])o1)C2=O`, the growth was 34.7% in experiment [1]; -21.6% (active) in experiment [2]; -32.7% (active) in [3]; 1.36% (active) in experiment [4]; 36.8% in experiment [5]; -32.4% (active) in experiment [6]. The growth in [7] was -1.6% (active); in experiment [9] it was 10.6%.

Turning to `C[C@]12CC[C@@H]3c4ccc(O)c([N+](=O)[O-])c4CC[C@H]3[C@@H]1CC[C@@H]2NS(=O)(=O)c1ccc(C(F)(F)F)cc1`, the growth was 17.8% in [1]; -90.1% (active) in [2]; 46.5% in [3]; 3% (active) in experiment [4]; 46.3% in experiment [8]; 18.3% in experiment [6]. Besides, the growth in experiment [7] is 3.51% (active); in experiment [9], -8.8% (active).

Take `COc1ccc(-n2nnc(C(=O)O)c2-c2cc(OC)c(OC)c(OC)c2)cc1`: the growth in [1] is 105%; in experiment [2], 110%; in experiment [3], 93.2%; in [4], 105%; in [5], 102%; in experiment [6] it was 105%. Besides, the values for the growth in [7] and in experiment [9] were 94% and 85.4%, respectively.

For the compound `C=C1c2c(C)nn(-c3ccc(C#CCOC4OC(CO)C(O)C(O)C4O)cc3)c2N(C)C23C[C@H]1C1(C)c4c(C)nn(-c5ccc(C#CCOC6OC(CO)C(O)C(O)C6O)cc5)c4N(C)C(C)(C[C@H]12)C3` (some centres not stated), the growth in experiment [1] was 8.29% (active); in experiment [2] it was 21.1%; in experiment [4], 27.7%; in experiment [5], -29.8% (active); in [8], 4.38% (active); in experiment [6], -30.2% (active). Further, the growth is -14.9% (active) in [7] and 6.31% (active) in experiment [9].

`O=C(c1ccccc1)c1ccco1`: the growth is 88.4% in [1]; 88.7% in experiment [2]; 96% in [3]; 98.9% in [4]; 109% in experiment [8]; 93.3% in experiment [6]. The growth in [7] is 91.7%; in [9], 106%.

For `COc1ccc(C(=O)Nc2nc(-c3ccc(Cl)cc3)cs2)cc1`, the growth in [1] is 101%; in [2] it was 89.4%; in [3] it was 122%; in experiment [4], 94.4%; in [5] it was 96.7%; in [6], 104%. Besides, the growth in experiment [9] was 105%.

In the case of `COc1ccc(/C=C(\C#N)c2ccccc2)cc1`, the growth in experiment [1] was 86.6%; in [2], 85.6%; in experiment [4] it was 97.3%; in experiment [5], 78.2%; in experiment [8] it was 79.4%; in [6], 93.1%. Further, the growth is 96.1% in experiment [7] and 55.7% in [9].

Turning to `O=C1/C(=C/c2ccc([N+](=O)[O-])s2)Oc2ccc(Br)cc21`, the growth was -32.5% (active) in experiment [1]; -87.4% (active) in [2]; -25.3% (active) in [3]; -64% (active) in experiment [4]; -16.3% (active) in [5]; -3.33% (active) in experiment [6]. In addition, the figures for the growth in experiment [7] and in [9] were -16.8% (active) and 7.74% (active), respectively.

For `Cc1cc2c(C#N)n3c(c2cc1C)C(=O)C(c1ccccc1)Oc1ccccc1-3` (configuration not stated), the growth is 27.8% in experiment [1]; 14.5% in [2]; 32.6% in experiment [4]; 33.1% in experiment [5]; 41.2% in experiment [8]; 19.4% in experiment [6]. Besides, the growth is 69.2% in [7] and 7.67% (active) in experiment [9].

With `N#Cc1c2ccccc2c2n1-c1ccccc1OC(c1ccccc1)C2=O` (configuration not stated), the growth was 15.4% in experiment [1]; 11.2% in [2]; 29% in experiment [4]; 30.6% in experiment [5]; 30.6% in [8]; 6.32% (active) in experiment [6]. For the same compound, the growth in experiment [7] is 56.4%; in [9], -7.43% (active).

Turning to `O=C(/C(=C/c1cccc([N+](=O)[O-])c1)c1ccccc1)c1ccccc1`, the growth is 35.6% in experiment [1]; 48.8% in experiment [2]; 40.1% in experiment [4]; 47.7% in experiment [5]; 66.2% in experiment [8]; 1.9% (active) in [6]. In addition, the growth is 4.09% (active) in experiment [7] and 4.42% (active) in experiment [9].

With `O=C(/C=C/c1ccc(Cl)cc1)c1ccccc1`, the growth was 98% in experiment [1]; 88.3% in experiment [2]; 110% in experiment [4]; 101% in experiment [5]; 87.5% in experiment [8]; 87.9% in [6]. The growth in experiment [7] is 96.7%; in [9], 23.1%.

In the case of `O=C(NCCCO)c1cc(Cl)ccc1O`, the growth is 12.9% in [1]; 48.1% in [2]; 24.9% in experiment [3]; 14.6% in [4]; 53.2% in experiment [8]; 33.2% in [7]. In [9], the growth is 26.1%.

In the case of `C[n+]1ccc(C#N)c2ccccc21`, the growth in experiment [1] is 104%; in [2] it was 55.4%; in [3], 129%; in [4] it was 81.9%; in experiment [8], 95.3%; in experiment [6], 54.1%. In experiment [9], the growth was 67.5%.

On to `CCOC(Cc1c(N)[nH]c(=S)[nH]c1=O)OCC`, for which the growth was 110% in experiment [1]; 86% in experiment [2]; 108% in experiment [3]; 94.9% in experiment [4]; 104% in experiment [8].

(Values after PubChem BioAssay (NCI).)
